What all share (test): protein-binding microarray (PBM); PBM: ~300 nM protein, 6 mM HEPES pH 7.8, 80 mM KCl, 0.5 mM EDTA, 0.5 mM EGTA, 6% glycerol, 35 ng/ul poly-dIdC, 1% milk, 1 h, room temperature; Ap Aiptasia and Nv Nematostella (sea anemones) / Co Capsaspora / Aq Amphimedon (sponge) / Dm Drosophila / Hu human; RHD is the Rel homology domain; high values mean tight binding
What all share (conditions): dsDNA, one strand shown

In one assay the target is T1, GST-Ap-NF-kB RHD (Exaiptasia pallida (Aiptasia), UniProt A0A913YAJ5 2-422).
T1 sequence: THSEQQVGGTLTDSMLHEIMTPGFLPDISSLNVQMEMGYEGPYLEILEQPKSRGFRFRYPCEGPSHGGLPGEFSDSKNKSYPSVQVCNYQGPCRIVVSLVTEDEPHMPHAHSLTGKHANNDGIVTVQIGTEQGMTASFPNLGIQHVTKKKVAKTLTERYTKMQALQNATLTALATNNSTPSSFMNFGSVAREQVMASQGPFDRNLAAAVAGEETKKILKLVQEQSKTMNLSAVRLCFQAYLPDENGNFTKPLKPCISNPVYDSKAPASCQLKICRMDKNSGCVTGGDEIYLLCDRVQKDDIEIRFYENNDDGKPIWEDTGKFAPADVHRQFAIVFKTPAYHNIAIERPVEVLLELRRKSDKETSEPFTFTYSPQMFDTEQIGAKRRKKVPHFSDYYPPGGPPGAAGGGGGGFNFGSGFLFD

The target in assay [1] is T2, GST-Nv-NF-kB (Cys allele) (Nematostella vectensis, UniProt E5G601 2-411).
T2 sequence: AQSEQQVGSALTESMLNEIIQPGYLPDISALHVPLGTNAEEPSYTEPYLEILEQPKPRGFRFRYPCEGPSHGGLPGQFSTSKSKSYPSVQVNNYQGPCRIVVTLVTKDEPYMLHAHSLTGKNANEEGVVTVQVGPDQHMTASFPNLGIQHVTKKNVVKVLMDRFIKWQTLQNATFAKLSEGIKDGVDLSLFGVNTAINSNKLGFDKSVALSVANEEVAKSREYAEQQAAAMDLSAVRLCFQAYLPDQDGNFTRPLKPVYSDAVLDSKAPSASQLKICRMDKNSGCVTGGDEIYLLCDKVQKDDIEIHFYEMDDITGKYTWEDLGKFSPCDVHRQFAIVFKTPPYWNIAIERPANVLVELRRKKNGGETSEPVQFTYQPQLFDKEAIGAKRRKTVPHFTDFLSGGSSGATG

Assay [2] concerns the target T3, GST-Nv-NF-kB (Ser allele) (Nematostella vectensis, UniProt A7UNT2 2-411).
T3 sequence: T2 sequence with Q21R, C66S, S207N, E215Q, V217A, E225K, A268E, D399E

Another assay addresses T4, GST-Co-NF-kB (Capsaspora owczarzaki, UniProt F1ARL5 200-546).
T4 sequence: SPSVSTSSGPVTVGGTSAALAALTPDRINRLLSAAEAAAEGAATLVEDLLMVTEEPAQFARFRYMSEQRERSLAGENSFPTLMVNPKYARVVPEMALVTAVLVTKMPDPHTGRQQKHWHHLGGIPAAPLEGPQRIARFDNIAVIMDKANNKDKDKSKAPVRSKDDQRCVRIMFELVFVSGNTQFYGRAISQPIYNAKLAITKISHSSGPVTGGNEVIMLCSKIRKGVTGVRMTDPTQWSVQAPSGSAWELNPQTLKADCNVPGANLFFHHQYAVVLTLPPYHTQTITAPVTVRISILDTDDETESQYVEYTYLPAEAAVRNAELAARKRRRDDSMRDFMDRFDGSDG

The next assay deals with T5, GST-Dm-Relish (Drosophila melanogaster, UniProt Q94527 99-473).
T5 sequence: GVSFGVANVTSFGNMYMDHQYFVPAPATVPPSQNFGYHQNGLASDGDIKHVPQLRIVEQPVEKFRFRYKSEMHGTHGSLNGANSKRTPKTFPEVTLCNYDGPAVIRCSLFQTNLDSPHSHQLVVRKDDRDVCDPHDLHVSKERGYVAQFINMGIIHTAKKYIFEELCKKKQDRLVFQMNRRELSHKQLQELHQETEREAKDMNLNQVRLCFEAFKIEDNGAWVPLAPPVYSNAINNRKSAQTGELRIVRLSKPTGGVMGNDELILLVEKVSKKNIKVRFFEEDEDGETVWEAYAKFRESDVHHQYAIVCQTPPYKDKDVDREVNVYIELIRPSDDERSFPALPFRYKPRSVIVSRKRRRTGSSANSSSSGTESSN

The next assay has as its target T6, GST-Aq-NF-kB (Amphimedon queenslandica, UniProt A9Y5G7 2-389).
T6 sequence: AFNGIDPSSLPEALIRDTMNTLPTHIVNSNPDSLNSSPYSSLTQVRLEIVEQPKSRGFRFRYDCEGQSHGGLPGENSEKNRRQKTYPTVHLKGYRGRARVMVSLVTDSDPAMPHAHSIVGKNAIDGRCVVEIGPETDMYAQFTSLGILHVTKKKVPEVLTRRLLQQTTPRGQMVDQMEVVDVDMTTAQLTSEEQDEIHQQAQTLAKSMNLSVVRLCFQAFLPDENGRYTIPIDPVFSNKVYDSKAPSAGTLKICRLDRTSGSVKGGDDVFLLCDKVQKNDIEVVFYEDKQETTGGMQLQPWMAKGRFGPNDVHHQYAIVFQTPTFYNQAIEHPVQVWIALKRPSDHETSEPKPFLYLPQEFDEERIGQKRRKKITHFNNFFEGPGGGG

In a further assay the target is GST-Hu-p50 (Homo sapiens, UniProt P19838 7-356).

Where a chain is given by its changes, count along the chain named.

GST-Hu-p50, sequence (P19838 7-356): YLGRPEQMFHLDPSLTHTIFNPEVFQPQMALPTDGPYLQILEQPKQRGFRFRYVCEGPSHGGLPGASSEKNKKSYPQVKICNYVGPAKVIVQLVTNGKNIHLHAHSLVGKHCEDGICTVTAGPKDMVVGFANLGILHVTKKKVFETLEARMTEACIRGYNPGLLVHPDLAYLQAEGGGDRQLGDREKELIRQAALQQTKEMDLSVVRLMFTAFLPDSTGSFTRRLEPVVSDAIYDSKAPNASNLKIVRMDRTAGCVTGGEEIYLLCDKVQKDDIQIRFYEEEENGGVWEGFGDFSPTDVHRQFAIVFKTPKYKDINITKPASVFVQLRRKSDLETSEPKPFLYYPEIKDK

For the sequence “CCGATTAACATCAGGGGAATAAATGATGTTAATCGGGTCTTGATTCGCTTGACGCTGCTG”, the binding signal was determined as 6.25 z-score in the assay with GST-Ap-NF-kB RHD; 7.82 z-score in assay [1]; 8.47 z-score in assay [2]; 8.22 z-score with GST-Co-NF-kB; 5.48 z-score with GST-Dm-Relish; 5.94 z-score with GST-Aq-NF-kB. The sequence also displayed a binding signal in the assay with GST-Hu-p50 of 5.62 z-score.
For “CCGATTAACATCAACTCTCCCCCTGATGTTAATCGGGTCTTGATTCGCTTGACGCTGCTG”, the binding signal came to 5.78 z-score in the assay with GST-Ap-NF-kB RHD; 4.61 z-score in assay [1]; 5.62 z-score in assay [2]; 7.94 z-score with GST-Co-NF-kB; 2.14 z-score in the assay with GST-Dm-Relish; 4.72 z-score in the assay with GST-Aq-NF-kB. The sequence also came in with a binding signal in the assay with GST-Hu-p50 of 4.41 z-score.
Regarding “CCGATTAACATCACGGGGGTTCCTGATGTTAATCGGGTCTTGATTCGCTTGACGCTGCTG”, the binding signal with GST-Ap-NF-kB RHD came to 9.11 z-score; in assay [1], 5.77 z-score; in assay [2], 4.99 z-score; with GST-Co-NF-kB it was 2.92 z-score; with GST-Dm-Relish, 9.73 z-score; with GST-Aq-NF-kB it was 6.72 z-score. The sequence also displayed a binding signal with GST-Hu-p50 of 5.25 z-score.
Turning to “CCGATTAACATCAGATTTTCCCCTGATGTTAATCGGGTCTTGATTCGCTTGACGCTGCTG”, the binding signal with GST-Ap-NF-kB RHD is 8 z-score; in assay [1], 8.78 z-score; in assay [2], 11 z-score; with GST-Co-NF-kB, 9.39 z-score; with GST-Dm-Relish, 4.94 z-score; with GST-Aq-NF-kB, 7.27 z-score. The binding signal in the assay with GST-Hu-p50 was found to be 6.35 z-score.
Regarding “CCGATTAACATCAAAAGAACCCCTGATGTTAATCGGGTCTTGATTCGCTTGACGCTGCTG”, the binding signal with GST-Ap-NF-kB RHD stood at 4.18 z-score; in assay [1], 3.46 z-score; in assay [2], 3.14 z-score; with GST-Co-NF-kB it was 2.76 z-score; in the assay with GST-Dm-Relish, 5.45 z-score; with GST-Aq-NF-kB it was 4.8 z-score. In the assay with GST-Hu-p50, this sequence came in with a binding signal of 4.47 z-score.
With “CCGATTAACATCAAAAGGGAATTTGATGTTAATCGGGTCTTGATTCGCTTGACGCTGCTG”, the binding signal was 3.2 z-score with GST-Ap-NF-kB RHD; 6.76 z-score in assay [1]; 7.17 z-score in assay [2]; 1.41 z-score with GST-Co-NF-kB; 4.25 z-score with GST-Dm-Relish; 4.96 z-score with GST-Aq-NF-kB. Further, the binding signal in the assay with GST-Hu-p50 amounted to 5.13 z-score.
For the sequence “CCGATTAACATCAAAAATCCCAATGATGTTAATCGGGTCTTGATTCGCTTGACGCTGCTG”, the binding signal in the assay with GST-Ap-NF-kB RHD came to 2.79 z-score; in assay [1], 3.4 z-score; in assay [2] it was 2.4 z-score; with GST-Co-NF-kB, 1.58 z-score; with GST-Dm-Relish, 6.98 z-score; with GST-Aq-NF-kB, 3.37 z-score. Also, in the assay with GST-Hu-p50, the binding signal worked out at 3.32 z-score.
For “CCGATTAACATCAGAAATGTCCCTGATGTTAATCGGGTCTTGATTCGCTTGACGCTGCTG”, the binding signal with GST-Ap-NF-kB RHD stood at 2.83 z-score; in assay [1], 4.85 z-score; in assay [2], 4.61 z-score; with GST-Co-NF-kB, 1.29 z-score; with GST-Dm-Relish, 3.1 z-score; with GST-Aq-NF-kB it was 4.94 z-score. The same sequence displayed a binding signal with GST-Hu-p50 of 4.36 z-score.
On to “CCGATTAACATCACGGGAACACCTGATGTTAATCGGGTCTTGATTCGCTTGACGCTGCTG”, for which the binding signal with GST-Ap-NF-kB RHD was 1.81 z-score; in assay [1] it was 1.11 z-score; in assay [2], 1.02 z-score; in the assay with GST-Co-NF-kB, 1.95 z-score; in the assay with GST-Dm-Relish, 4.06 z-score; with GST-Aq-NF-kB, 2.73 z-score. For the same sequence, the binding signal in the assay with GST-Hu-p50 was found to be 1.28 z-score.
Consider “CCGATTAACATCAAAAAACTCCCTGATGTTAATCGGGTCTTGATTCGCTTGACGCTGCTG”, for which the binding signal with GST-Ap-NF-kB RHD is 6.44 z-score; in assay [1], 8.22 z-score; in assay [2], 8.11 z-score; with GST-Co-NF-kB it was 3.38 z-score; with GST-Dm-Relish, 7.13 z-score; in the assay with GST-Aq-NF-kB it was 7.46 z-score. For the same sequence, in the assay with GST-Hu-p50, the binding signal came out at 5.69 z-score.
Regarding “CCGATTAACATCAAAACCCCCCTTGATGTTAATCGGGTCTTGATTCGCTTGACGCTGCTG”, the binding signal with GST-Ap-NF-kB RHD turned out to be 8.76 z-score; in assay [1] it was 7.32 z-score; in assay [2] it was 7.84 z-score; with GST-Co-NF-kB it was 3.85 z-score; in the assay with GST-Dm-Relish, 10.5 z-score; in the assay with GST-Aq-NF-kB, 8.03 z-score. This sequence also gave a binding signal with GST-Hu-p50 of 7 z-score.
Consider “CCGATTAACATCAGGGGGGTGAATGATGTTAATCGGGTCTTGATTCGCTTGACGCTGCTG”, for which the binding signal with GST-Ap-NF-kB RHD turned out to be 3.76 z-score; in assay [1], 4.08 z-score; in assay [2], 4.43 z-score; with GST-Co-NF-kB, 5.24 z-score; in the assay with GST-Dm-Relish, 4.14 z-score; in the assay with GST-Aq-NF-kB, 4.32 z-score. Also, the binding signal in the assay with GST-Hu-p50 is 4.12 z-score.

The values above are taken from PMC5700166.
